Hits are enriched below; roughly 4.6% of the tested compounds scored in any of these assays.
HSF1 activator: increases HSF-1 driven luciferase reporter signal. NIH3T3-HGL HSF-1 luciferase reporter, MG132, 8 h; 100% = twice DMSO control signal. activation, % at 9 µM. 300,000 compounds, 1.7% hits. AID 504408;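 active = mean replicate activation of at least 50% with a set share of replicates each reaching 50%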
AHR activator: activators of human aryl hydrocarbon receptor | P35869 | 320,000 compounds, 2.5% hits | AHR-responsive luciferase reporter cells, luminescence | activation, % at 5 µM; in the data active = activation above about 47%
Target sequence (P35869 whole entry, looked up): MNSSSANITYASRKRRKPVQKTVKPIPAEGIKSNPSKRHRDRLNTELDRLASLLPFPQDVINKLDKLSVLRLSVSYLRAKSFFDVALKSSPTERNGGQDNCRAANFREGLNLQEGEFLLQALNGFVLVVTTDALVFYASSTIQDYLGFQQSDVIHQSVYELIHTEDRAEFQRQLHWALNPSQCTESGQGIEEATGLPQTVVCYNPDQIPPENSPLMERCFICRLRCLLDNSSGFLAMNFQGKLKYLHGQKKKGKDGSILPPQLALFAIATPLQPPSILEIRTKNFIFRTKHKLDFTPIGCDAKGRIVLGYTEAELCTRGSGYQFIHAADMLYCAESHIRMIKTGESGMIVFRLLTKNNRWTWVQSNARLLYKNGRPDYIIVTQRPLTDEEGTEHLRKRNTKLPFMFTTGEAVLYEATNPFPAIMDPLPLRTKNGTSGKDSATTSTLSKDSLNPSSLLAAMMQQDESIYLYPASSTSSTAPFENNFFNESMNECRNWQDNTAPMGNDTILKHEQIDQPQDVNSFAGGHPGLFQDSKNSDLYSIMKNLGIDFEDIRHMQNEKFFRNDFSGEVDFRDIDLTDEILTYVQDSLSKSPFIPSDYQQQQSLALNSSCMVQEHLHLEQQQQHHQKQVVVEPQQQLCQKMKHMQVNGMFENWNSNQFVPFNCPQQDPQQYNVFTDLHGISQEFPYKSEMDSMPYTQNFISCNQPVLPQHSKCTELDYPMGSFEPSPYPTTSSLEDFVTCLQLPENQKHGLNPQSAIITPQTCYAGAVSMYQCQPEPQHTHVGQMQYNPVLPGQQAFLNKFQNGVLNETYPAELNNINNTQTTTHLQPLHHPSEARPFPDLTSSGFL
GAA850 FXN act: increases GAA850 frataxin promoter reporter activity. HEK293 lucGAA850 FXN promoter luciferase reporter, 24 h; percent of 10 µM SAHA response. 360,000 compounds, 0.56% hits. activation, % at 6 µM;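 active = activation above the average of all compounds screened plus 3 SD, cutoff fixed separately per campaign, cut at about 7.5% in these data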
HSF1 inhib: HSF1 inhibition; NIH3T3-HGL HSE-luciferase, MG132-induced, luminescence 8 h; stronger effect = lower value; activity change, negative = inhibition, % at 7.5 µM (by protocol); 300,000 compounds, 0.77% hits;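 active = more than half of replicate wells show activity change below -50%, luminescence cut by over half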;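 also: luciferase reports HSF-1 transcriptional activity via heat shock element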
AHR act cf: confirmation of human aryl hydrocarbon receptor activators | shares compounds with AHR activator | human cells, AHR-responsive luciferase reporter, luminescence | activation, % at 9 µM | 2,300 compounds, 87% hits; in the data active = activation above about 49%;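 also: HepG2 hepatoma cells carrying a DRE-driven firefly luciferase reporter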
PXR counter: PXR activation, counter-screen for AHR activators. 2,300 compounds, 88% hits. shares compounds with AHR activator. activation, % at 11.6 µM. cell-based PXR reporter, luciferase luminescence; in the data active = activation above about 11%;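 also: human hepatoma DPX-2 cells expressing full-length human PXR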
A number is an active result; n = inactive; x = not tested or not shown.

SMILES	HSF1 activator	AHR activator	GAA850 FXN act	HSF1 inhib	AHR act cf	PXR counter
CC(C)COc1cccc(C(=O)Nc2ccc(N3CCOCC3)cc2N2CCOCC2)c1	n	n	n	n	x	x
CCn1c(=O)c(C(=O)Nc2ncccc2C)c(O)c2ccccc21	n	111	n	n	96	26
O=[N+]([O-])c1cc([N+](=O)[O-])c(Oc2c(F)ccc(F)c2F)cc1NN1CCCCC1	n	n	n	n	x	x
COc1ccccc1OCC(=O)Nc1ccncc1	n	n	n	n	x	x
COCCOC(=O)C1=C(C)NC(=O)NC1c1cccs1 (stereo unspecified)	n	n	n	n	x	x
CN(C(=O)c1ccc(NC(=O)Cc2ccc(NC(=O)C3CCN(C(=O)c4ccccc4)CC3)cc2)cc1)C1CC1	x	n	n	x	x	x
CCCN1C(=O)c2cc(C(=O)Nc3ccc(OC)cc3OC)ccc2C1Nc1ccc(OC)cc1OC (stereo unspecified)	n	107	n	n	79	64
Cc1ccc2oc(=O)c3cc(C(=O)N4CCN(C(=O)c5ccco5)CC4)sc3c2c1	n	n	x	n	x	x
COc1ccccc1NC(=O)CN(Cc1ccco1)C(=O)c1ccc(Cl)nc1	n	85	n	n	109	62
Clc1nnc(N/N=C/c2ccccc2)c2ccccc12	n	82	n	n	110	23
C=CCNc1nc(-c2cc3ccccc3o2)cs1	n	n	n	n	x	x
COc1ccccc1NC(=O)Nc1nc(C(N)C2CCCCC2)cs1 (stereo unspecified)	x	x	n	x	x	x
CCn1c2ccccc2c2nc3cc(OC)c(OC)cc3nc21	n	115	n	n	96	63
CS(=O)(=O)N(CC(=O)NCc1ccccc1)Cc1ccc(Cl)cc1	n	n	n	n	x	x
Cc1cc(C)c(C#N)c(Nc2ccc3c(c2)OCCO3)n1	n	86	n	n	103	22
Cc1ccc(C(=O)N/C(=C\c2ccc(F)cc2)C(=O)NCCCn2ccnc2)cc1	n	n	n	n	x	x
CCn1nc(NC(=O)C(C)(C)C)c2cc3cccc(C)c3nc21	n	85	n	n	89	139
COc1cccc(Nc2nc(C)cc(C)c2C#N)c1	x	79	n	x	63	31
CN(C)c1ccc(NC(=O)/C=C/c2c(Cl)cccc2Cl)cc1	n	100	n	n	147	87
COc1ncnc2c1sc1nc(-c3ccccc3)c3c(c12)CCCC3	n	n	n	n	x	x
COc1ccc2nnc(-c3ccc(C(F)(F)F)cc3)n2n1	n	81	n	-89	105	18
CCOc1ccc2[nH]c3c(NCCOC)ncnc3c2c1	n	85	n	n	116	39
CC(C)c1ccc(/C=N\NC(=O)c2ccc(Cn3cccn3)o2)cc1	n	n	n	n	x	x
CC/C(O)=C1\C(=O)CC(c2ccccc2)CC1=NC(C)C (stereo unspecified)	n	123	n	n	n	128
COc1cc(NC(=O)C(C)Oc2ccccc2)c(OC)cc1NC(=O)c1ccccc1 (stereo unspecified)	n	82	n	n	100	14
SMILES	HSF1 activator	AHR activator	GAA850 FXN act	HSF1 inhib	AHR act cf	PXR counter
CC1CCCC(C)N1C(=O)CSc1nc2ncnc(N)c2[nH]1 (stereo unspecified)	x	n	n	x	x	x
CCOC(=O)c1cn(CC)c2cc(Cl)c([N+](=O)[O-])cc2c1=O	n	n	n	n	x	x
COc1ccc(NC(=O)CSc2nnc3c4c(nc(-c5ccccc5)n23)CC(C)(C)OC4)cc1	n	109	n	n	n	25
CCn1cc(Br)c(C(=O)Nc2ccc(F)cc2F)n1	n	99	n	n	130	13
O=C(CSc1cccc[n+]1[O-])Nc1cc2c(cc1Cl)C(=O)c1ccccc1C2=O	n	121	n	n	135	54
CCC1=NN(C(=O)c2ccc(Cl)cc2)C(O)(c2ccc(C)cc2)C1 (stereo unspecified)	n	x	n	n	x	x
COc1ccccc1-c1c(C)nn2c(-c3ccccc3)cc(C)nc12	n	n	n	n	x	x
Cc1cccn2c(=O)c(C=O)c(N3CCN(c4ccccc4)CC3)nc12	n	95	n	n	81	65
c1ccc(-c2nc3ccccc3c3nncn23)cc1	n	97	n	-59	123	20
CC(C)CNC(=O)NC(=O)COC(=O)c1cc(F)cc(F)c1	n	n	n	n	x	x
C=C(C)c1cccc(C(C)(C)NC(=O)Nc2ccc(Cl)cn2)c1	n	91	n	n	95	73
CCN(C(=O)CN1CCN(c2ccccc2O)CC1)c1c(N)n(Cc2ccccc2)c(=O)[nH]c1=O	n	n	n	n	x	x
